Results: paper PMC7862700, “An all-to-all approach to the identification of sequence-specific readers for epigenetic DNA modifications on cytosine”

How the values were obtained:
Assay in all cases: DAPPL (digital affinity profiling via proximity ligation, sequencing); 10 mM Tris-HCl pH 7.5, 50 mM NaCl, 1 mM DTT, 4% glycerol, room temperature, 30 min; GST-TFs on glutathione beads, 16-mer random dsDNA library, 0.1% formaldehyde crosslink after washing; high values mean tight binding
FEV = target: T1, FEV (Homo sapiens, UniProt Q99581 1-238); settings: protein: recombinant; tags: N-terminal GST; dsDNA, one strand shown
T1 sequence: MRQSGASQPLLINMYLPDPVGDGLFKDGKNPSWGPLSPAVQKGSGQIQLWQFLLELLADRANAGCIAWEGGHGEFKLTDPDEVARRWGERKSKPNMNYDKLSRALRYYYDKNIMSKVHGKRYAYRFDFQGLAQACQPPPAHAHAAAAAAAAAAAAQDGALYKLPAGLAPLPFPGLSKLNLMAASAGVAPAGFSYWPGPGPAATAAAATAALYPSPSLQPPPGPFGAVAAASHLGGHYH
In short: (§1)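 Binding signal is each hexamer's read frequency for a factor divided by its frequency in the tag-only sample. The factors were GST-fused human transcription factors from yeast, captured on glutathione beads, DNA-barcoded and pooled with that sample. Pools were incubated with 200 nmole of a random double-stranded 16-mer DNA library in Tris/NaCl/DTT/glycerol buffer at room temperature for 30 min, then washed, crosslinked with 0.1% formaldehyde, proximity-ligated with BsaI/T4 ligase (1 h, 37 °C), PCR-amplified and sequenced on an Illumina NextSeq500.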

ETV5 = ETV5 (Homo sapiens, UniProt P41161 1-510); settings: protein: recombinant; tags: N-terminal GST; dsDNA, one strand shown
Chain of ETV5 (P41161 whole entry): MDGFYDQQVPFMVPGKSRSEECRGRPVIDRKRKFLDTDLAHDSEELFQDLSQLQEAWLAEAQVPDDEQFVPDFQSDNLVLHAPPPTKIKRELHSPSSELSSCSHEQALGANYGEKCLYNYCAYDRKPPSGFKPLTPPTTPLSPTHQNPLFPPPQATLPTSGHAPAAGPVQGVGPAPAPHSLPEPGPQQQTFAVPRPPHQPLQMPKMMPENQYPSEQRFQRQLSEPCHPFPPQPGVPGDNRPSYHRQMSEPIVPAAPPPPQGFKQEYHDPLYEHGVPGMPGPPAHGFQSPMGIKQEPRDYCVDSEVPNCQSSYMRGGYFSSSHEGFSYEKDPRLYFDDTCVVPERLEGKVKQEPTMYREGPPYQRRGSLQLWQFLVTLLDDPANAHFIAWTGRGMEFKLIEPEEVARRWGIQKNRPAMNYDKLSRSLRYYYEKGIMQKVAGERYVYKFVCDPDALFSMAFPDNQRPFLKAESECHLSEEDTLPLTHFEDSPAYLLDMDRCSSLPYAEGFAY
In short: as §1

HSF1 = HSF1 (Homo sapiens, UniProt Q00613 1-529); settings: protein: recombinant; tags: N-terminal GST; chain copies: 3; dsDNA, one strand shown
Chain of HSF1 (Q00613 whole entry): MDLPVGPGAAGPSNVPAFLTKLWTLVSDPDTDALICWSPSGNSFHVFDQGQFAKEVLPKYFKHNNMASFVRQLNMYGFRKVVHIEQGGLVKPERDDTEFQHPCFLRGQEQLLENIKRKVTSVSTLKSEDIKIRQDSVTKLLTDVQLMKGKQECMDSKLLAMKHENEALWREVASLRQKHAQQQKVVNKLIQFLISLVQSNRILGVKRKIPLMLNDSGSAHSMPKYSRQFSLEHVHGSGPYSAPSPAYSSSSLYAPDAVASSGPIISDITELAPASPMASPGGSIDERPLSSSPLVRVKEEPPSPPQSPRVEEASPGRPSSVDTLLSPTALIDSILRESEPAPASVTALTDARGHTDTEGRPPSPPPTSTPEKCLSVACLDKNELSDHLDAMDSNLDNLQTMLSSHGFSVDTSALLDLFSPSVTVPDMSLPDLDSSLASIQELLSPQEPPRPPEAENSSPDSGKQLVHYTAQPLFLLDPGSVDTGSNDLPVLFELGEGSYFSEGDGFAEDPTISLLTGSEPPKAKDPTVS
In short: as §1

SPIC = target: T2, SPIC (Homo sapiens, UniProt Q8N5J4 1-248); settings: protein: recombinant; tags: N-terminal GST; dsDNA, one strand shown
T2 sequence: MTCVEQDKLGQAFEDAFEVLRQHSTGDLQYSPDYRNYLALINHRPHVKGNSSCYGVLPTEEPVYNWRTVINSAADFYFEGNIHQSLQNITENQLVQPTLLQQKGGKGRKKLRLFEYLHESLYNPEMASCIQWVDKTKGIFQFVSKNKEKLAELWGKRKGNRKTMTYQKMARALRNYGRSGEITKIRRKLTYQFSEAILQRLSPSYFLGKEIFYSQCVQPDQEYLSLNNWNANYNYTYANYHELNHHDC
In short: as §1

ELF4 = ELF4 (Homo sapiens, UniProt Q99607 1-663); settings: protein: recombinant; tags: N-terminal GST; dsDNA, one strand shown
Chain of ELF4 (Q99607 whole entry): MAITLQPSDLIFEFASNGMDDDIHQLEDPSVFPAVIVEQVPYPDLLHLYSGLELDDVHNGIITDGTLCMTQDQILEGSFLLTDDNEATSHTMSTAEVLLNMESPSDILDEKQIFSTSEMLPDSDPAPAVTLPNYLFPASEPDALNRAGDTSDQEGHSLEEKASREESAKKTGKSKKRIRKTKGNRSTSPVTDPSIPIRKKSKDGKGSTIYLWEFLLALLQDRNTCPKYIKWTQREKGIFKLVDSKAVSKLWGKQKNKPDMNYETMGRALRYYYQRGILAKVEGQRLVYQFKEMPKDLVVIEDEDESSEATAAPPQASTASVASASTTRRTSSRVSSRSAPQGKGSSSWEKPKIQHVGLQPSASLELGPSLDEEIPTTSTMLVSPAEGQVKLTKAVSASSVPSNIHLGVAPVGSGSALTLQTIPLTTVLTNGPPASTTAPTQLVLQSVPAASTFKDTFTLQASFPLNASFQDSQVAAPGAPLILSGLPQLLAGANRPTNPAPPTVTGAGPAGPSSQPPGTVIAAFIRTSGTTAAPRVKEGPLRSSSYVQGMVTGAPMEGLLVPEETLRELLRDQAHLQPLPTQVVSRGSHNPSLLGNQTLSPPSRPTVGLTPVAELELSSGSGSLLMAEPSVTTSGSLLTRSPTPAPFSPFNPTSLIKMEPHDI
In short: as §1

ELK4 = target: T3, ELK4 (Homo sapiens, UniProt P28324-2 1-405); settings: protein: recombinant; tags: N-terminal GST; dsDNA, one strand shown
T3 sequence: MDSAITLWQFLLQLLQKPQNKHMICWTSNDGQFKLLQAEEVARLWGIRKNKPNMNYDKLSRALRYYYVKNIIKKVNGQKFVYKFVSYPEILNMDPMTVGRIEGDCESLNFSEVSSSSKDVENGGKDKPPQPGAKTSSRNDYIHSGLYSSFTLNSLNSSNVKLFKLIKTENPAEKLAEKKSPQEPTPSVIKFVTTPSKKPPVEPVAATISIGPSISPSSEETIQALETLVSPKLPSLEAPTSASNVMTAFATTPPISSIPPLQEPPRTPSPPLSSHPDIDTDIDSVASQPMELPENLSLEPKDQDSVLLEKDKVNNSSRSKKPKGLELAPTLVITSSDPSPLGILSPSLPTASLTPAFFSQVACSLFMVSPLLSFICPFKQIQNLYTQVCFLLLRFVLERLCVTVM
In short: as §1

ETV2 = target: T4, ETV2 (Homo sapiens, UniProt O00321 1-342); settings: protein: recombinant; tags: N-terminal GST; dsDNA, one strand shown
T4 sequence: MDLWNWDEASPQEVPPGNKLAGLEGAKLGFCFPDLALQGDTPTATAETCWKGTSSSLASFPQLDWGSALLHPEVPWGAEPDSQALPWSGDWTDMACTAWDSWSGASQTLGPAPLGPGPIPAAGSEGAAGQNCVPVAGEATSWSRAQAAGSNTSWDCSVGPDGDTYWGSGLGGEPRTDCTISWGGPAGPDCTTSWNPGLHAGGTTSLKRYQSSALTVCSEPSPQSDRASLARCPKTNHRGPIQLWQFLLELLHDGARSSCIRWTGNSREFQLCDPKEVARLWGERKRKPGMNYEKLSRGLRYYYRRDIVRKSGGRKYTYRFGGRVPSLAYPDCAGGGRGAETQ
In short: as §1

ELF3 = target: T5, ELF3 (Homo sapiens, UniProt P78545 1-371); settings: protein: recombinant; tags: N-terminal GST; dsDNA, one strand shown
T5 sequence: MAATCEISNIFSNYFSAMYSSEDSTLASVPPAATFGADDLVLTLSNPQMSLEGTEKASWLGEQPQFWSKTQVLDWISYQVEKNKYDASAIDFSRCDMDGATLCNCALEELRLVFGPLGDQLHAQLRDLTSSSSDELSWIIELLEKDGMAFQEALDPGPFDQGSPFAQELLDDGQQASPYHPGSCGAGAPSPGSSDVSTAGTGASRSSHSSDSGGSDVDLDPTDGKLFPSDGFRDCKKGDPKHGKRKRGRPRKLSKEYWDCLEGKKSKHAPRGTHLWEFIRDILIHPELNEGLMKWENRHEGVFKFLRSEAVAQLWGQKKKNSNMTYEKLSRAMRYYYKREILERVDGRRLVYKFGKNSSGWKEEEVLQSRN
In short: as §1

CRX = CRX (Homo sapiens, UniProt O43186 1-299); settings: protein: recombinant; tags: N-terminal GST; dsDNA, one strand shown
Chain of CRX (O43186 whole entry): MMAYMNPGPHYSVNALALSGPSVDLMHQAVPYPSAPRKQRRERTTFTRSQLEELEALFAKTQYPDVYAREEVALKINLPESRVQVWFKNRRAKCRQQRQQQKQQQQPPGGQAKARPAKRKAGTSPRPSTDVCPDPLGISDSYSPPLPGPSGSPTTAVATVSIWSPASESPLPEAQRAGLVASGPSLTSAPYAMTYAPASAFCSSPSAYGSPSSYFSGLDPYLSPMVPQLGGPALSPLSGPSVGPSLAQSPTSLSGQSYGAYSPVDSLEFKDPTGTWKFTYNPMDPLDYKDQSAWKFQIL
In short: as §1

ETV1 = ETV1 (Homo sapiens, UniProt P50549 1-477); settings: protein: recombinant; tags: N-terminal GST; dsDNA, one strand shown
Chain of ETV1 (P50549 whole entry): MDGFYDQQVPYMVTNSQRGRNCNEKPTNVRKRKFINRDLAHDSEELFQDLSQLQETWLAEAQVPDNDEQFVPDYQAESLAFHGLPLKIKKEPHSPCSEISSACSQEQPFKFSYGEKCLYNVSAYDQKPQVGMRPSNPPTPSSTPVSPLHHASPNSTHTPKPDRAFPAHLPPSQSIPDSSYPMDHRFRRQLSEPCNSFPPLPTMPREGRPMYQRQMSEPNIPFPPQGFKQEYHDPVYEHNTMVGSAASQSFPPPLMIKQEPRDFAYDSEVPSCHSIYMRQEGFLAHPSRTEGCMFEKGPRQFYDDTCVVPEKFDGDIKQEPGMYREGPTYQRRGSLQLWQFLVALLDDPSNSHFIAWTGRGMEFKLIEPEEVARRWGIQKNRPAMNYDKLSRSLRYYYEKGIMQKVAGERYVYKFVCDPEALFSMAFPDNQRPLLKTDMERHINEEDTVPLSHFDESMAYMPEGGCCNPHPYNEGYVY
In short: as §1

Question: TTTATT was tested. Which binding signal (FEV) did it give?
Answer: 1.29 fold enrichment (6-mer frequency, TF over GST control)

Question: What about the binding signal (ETV5) of the same sequence?
Answer: 1.29 fold enrichment (6-mer frequency, TF over GST control)

Question: What about the binding signal (HSF1) of the same sequence?
Answer: 1.46 fold enrichment (6-mer frequency, TF over GST control)

Question: And the binding signal (SPIC)?
Answer: 1.25 fold enrichment (6-mer frequency, TF over GST control)

Question: And the binding signal (ELF4)?
Answer: 1.3 fold enrichment (6-mer frequency, TF over GST control)

Question: And the binding signal (ELK4)?
Answer: 1.27 fold enrichment (6-mer frequency, TF over GST control)

Question: And the binding signal (ETV2)?
Answer: 1.29 fold enrichment (6-mer frequency, TF over GST control)

Question: And the binding signal (ELF3)?
Answer: 1.29 fold enrichment (6-mer frequency, TF over GST control)

Question: And the binding signal (CRX)?
Answer: 1.93 fold enrichment (6-mer frequency, TF over GST control)

Question: And the binding signal (ETV1)?
Answer: 1.27 fold enrichment (6-mer frequency, TF over GST control)

Question: For TCTAAC, which binding signal (FEV) is on record?
Answer: 1.23 fold enrichment (6-mer frequency, TF over GST control)

Question: What about the binding signal (ETV5) of the same sequence?
Answer: 1.21 fold enrichment (6-mer frequency, TF over GST control)

Question: And the binding signal (HSF1)?
Answer: 1.25 fold enrichment (6-mer frequency, TF over GST control)

Question: What about the binding signal (SPIC) of the same sequence?
Answer: 1.07 fold enrichment (6-mer frequency, TF over GST control)

Question: And the binding signal (ELF4)?
Answer: 1.22 fold enrichment (6-mer frequency, TF over GST control)

Question: What about the binding signal (ELK4) of the same sequence?
Answer: 1.2 fold enrichment (6-mer frequency, TF over GST control)

Question: And the binding signal (ETV2)?
Answer: 1.12 fold enrichment (6-mer frequency, TF over GST control)

Question: And the binding signal (ELF3)?
Answer: 1.23 fold enrichment (6-mer frequency, TF over GST control)

Question: What about the binding signal (CRX) of the same sequence?
Answer: 1.24 fold enrichment (6-mer frequency, TF over GST control)

Question: What about the binding signal (ETV1) of the same sequence?
Answer: 1.16 fold enrichment (6-mer frequency, TF over GST control)

Question: TTTCTG was tested. Which binding signal (FEV) did it give?
Answer: 1.32 fold enrichment (6-mer frequency, TF over GST control)

Question: And the binding signal (ETV5)?
Answer: 1.31 fold enrichment (6-mer frequency, TF over GST control)

Question: What about the binding signal (HSF1) of the same sequence?
Answer: 2.33 fold enrichment (6-mer frequency, TF over GST control)

Question: What about the binding signal (SPIC) of the same sequence?
Answer: 1.3 fold enrichment (6-mer frequency, TF over GST control)

Question: And the binding signal (ELF4)?
Answer: 1.39 fold enrichment (6-mer frequency, TF over GST control)

Question: What about the binding signal (ELK4) of the same sequence?
Answer: 1.52 fold enrichment (6-mer frequency, TF over GST control)

Question: What about the binding signal (ETV2) of the same sequence?
Answer: 1.36 fold enrichment (6-mer frequency, TF over GST control)

Question: What about the binding signal (ELF3) of the same sequence?
Answer: 1.44 fold enrichment (6-mer frequency, TF over GST control)

Question: What about the binding signal (CRX) of the same sequence?
Answer: 1.45 fold enrichment (6-mer frequency, TF over GST control)

Question: And the binding signal (ETV1)?
Answer: 1.3 fold enrichment (6-mer frequency, TF over GST control)

Question: For CCGCTA, which binding signal (FEV) is on record?
Answer: 1.33 fold enrichment (6-mer frequency, TF over GST control)

Question: What about the binding signal (ETV5) of the same sequence?
Answer: 1.23 fold enrichment (6-mer frequency, TF over GST control)

Question: And the binding signal (HSF1)?
Answer: 1.17 fold enrichment (6-mer frequency, TF over GST control)

Question: And the binding signal (SPIC)?
Answer: 1.44 fold enrichment (6-mer frequency, TF over GST control)

Question: What about the binding signal (ELF4) of the same sequence?
Answer: 1.33 fold enrichment (6-mer frequency, TF over GST control)

Question: What about the binding signal (ELK4) of the same sequence?
Answer: 1.3 fold enrichment (6-mer frequency, TF over GST control)

Question: And the binding signal (ETV2)?
Answer: 1.37 fold enrichment (6-mer frequency, TF over GST control)

Question: And the binding signal (ELF3)?
Answer: 1.38 fold enrichment (6-mer frequency, TF over GST control)

Question: And the binding signal (CRX)?
Answer: 1.28 fold enrichment (6-mer frequency, TF over GST control)

Question: And the binding signal (ETV1)?
Answer: 1.36 fold enrichment (6-mer frequency, TF over GST control)

Question: Which results are given for AATTGG?
Answer: binding signal (FEV): 1.43 fold enrichment (6-mer frequency, TF over GST control); binding signal (ETV5): 1.4 fold enrichment (6-mer frequency, TF over GST control); binding signal (HSF1): 1.2 fold enrichment (6-mer frequency, TF over GST control); binding signal (SPIC): 1.26 fold enrichment (6-mer frequency, TF over GST control); binding signal (ELF4): 1.38 fold enrichment (6-mer frequency, TF over GST control); binding signal (ELK4): 1.16 fold enrichment (6-mer frequency, TF over GST control); binding signal (ETV2): 1.2 fold enrichment (6-mer frequency, TF over GST control); binding signal (ELF3): 1.35 fold enrichment (6-mer frequency, TF over GST control); binding signal (CRX): 1.23 fold enrichment (6-mer frequency, TF over GST control); binding signal (ETV1): 1.39 fold enrichment (6-mer frequency, TF over GST control)

Question: Which results are given for TTAATC?
Answer: binding signal (FEV): 1.19 fold enrichment (6-mer frequency, TF over GST control); binding signal (ETV5): 1.23 fold enrichment (6-mer frequency, TF over GST control); binding signal (HSF1): 3.29 fold enrichment (6-mer frequency, TF over GST control); binding signal (SPIC): 1.19 fold enrichment (6-mer frequency, TF over GST control); binding signal (ELF4): 1.26 fold enrichment (6-mer frequency, TF over GST control); binding signal (ELK4): 1.43 fold enrichment (6-mer frequency, TF over GST control); binding signal (ETV2): 1.13 fold enrichment (6-mer frequency, TF over GST control); binding signal (ELF3): 1.27 fold enrichment (6-mer frequency, TF over GST control); binding signal (CRX): 6.11 fold enrichment (6-mer frequency, TF over GST control); binding signal (ETV1): 1.33 fold enrichment (6-mer frequency, TF over GST control)

Question: With CAGCTT as the sequence, how does the binding signal (FEV) read?
Answer: 1.2 fold enrichment (6-mer frequency, TF over GST control)

Question: What about the binding signal (ETV5) of the same sequence?
Answer: 1.17 fold enrichment (6-mer frequency, TF over GST control)

Question: And the binding signal (HSF1)?
Answer: 1.43 fold enrichment (6-mer frequency, TF over GST control)

Question: And the binding signal (SPIC)?
Answer: 1.01 fold enrichment (6-mer frequency, TF over GST control)

Question: And the binding signal (ELF4)?
Answer: 1.19 fold enrichment (6-mer frequency, TF over GST control)

Question: And the binding signal (ELK4)?
Answer: 1.24 fold enrichment (6-mer frequency, TF over GST control)

Question: What about the binding signal (ETV2) of the same sequence?
Answer: 1.36 fold enrichment (6-mer frequency, TF over GST control)

Question: And the binding signal (ELF3)?
Answer: 1.19 fold enrichment (6-mer frequency, TF over GST control)

Question: What about the binding signal (CRX) of the same sequence?
Answer: 1.9 fold enrichment (6-mer frequency, TF over GST control)

Question: And the binding signal (ETV1)?
Answer: 1.16 fold enrichment (6-mer frequency, TF over GST control)
